# Mcl1 Noxa PPI = Mcl-1/Noxa interaction inhibition | TR-FRET Mcl-1/Noxa peptide binding, 2 h | 1.5% of 220,000 active | inhibition, % at 21.7 µM | AID 1022;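 active = compounds that cut the protein-peptide binding signal by more than 50% relative to plate controls in a single-dose test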;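 also: His-tagged Mcl-1 with rhodamine Noxa BH3 peptide and terbium anti-His antibody; 0% = Mcl-1 plus Noxa peptide wells and 100% = peptide-only wells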
# MCL1 BIM primary = MCL1-BIM-BH3 interaction inhibition (human); Q07820; GST-MCL1 / FITC-Bim-BH3 fluorescence polarization; inhibition, % at 10.9 µM; 0.68% of 320,000 active; AID 2057;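 active = inhibition above the mean inhibition of all tested compounds plus 3 SD, set per campaign, cut at about 40% in these data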;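 also: 0% = DMSO wells and 100% = unlabeled Bim-BH3 peptide control; higher means more loss of mP so more displacement of Bim peptide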
# BCLXL inh = inhibitors of human Bcl-xL. 0.7% of 320,000 active. inhibition, % at 10.9 µM. GST-Bcl-xL / FITC-Bim BH3 peptide fluorescence polarization. Q07817;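 active = inhibition above the mean of all tested compounds plus 3 SD, cutoff set per campaign, cut at about 30% in these data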;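 also: 0% = DMSO wells and 100% = unlabeled Bim-BH3 peptide competitor; inhibitors lower millipolarization by displacing the labeled peptide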
# Target sequence (Q07817 whole entry, looked up): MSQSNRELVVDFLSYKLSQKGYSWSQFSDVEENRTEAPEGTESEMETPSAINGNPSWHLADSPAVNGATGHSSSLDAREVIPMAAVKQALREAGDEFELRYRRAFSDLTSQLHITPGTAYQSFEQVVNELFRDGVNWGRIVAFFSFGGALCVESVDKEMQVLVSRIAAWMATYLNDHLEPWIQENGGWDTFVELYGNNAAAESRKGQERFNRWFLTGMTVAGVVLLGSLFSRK
# Mcl1 Bid PPI = Mcl-1/Bid interaction inhibition. inhibition, % at 21.7 µM. AID 1021. 0.97% of 220,000 active. TR-FRET Mcl-1/Bid-Dy647 peptide binding, 1536-well;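 active = compounds that cut the binding signal by more than half at the single screening dose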;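 also: His-tagged Mcl-1 with europium anti-His antibody binding Bid BH3 peptide; 0% = Mcl-1 plus peptide wells and 100% = peptide-only wells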
# Mcl-1 Bim block = human Bim-Mcl-1 interaction inhibition | Q07820 | Bead-based flow cytometry, Bim peptide-Mcl-1 binding | inhibition, % at 10 µM | 0.1% of 190,000 active; in the data active = inhibition above about 40%;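 also: 0% = no compound tracer wells and 100% = peptide blocker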
# GLD-1 TGE inh = GLD-1-TGE RNA interaction inhibition (C. elegans). 0.44% of 320,000 active. inhibition, % at 5.96 µM. Q17339. AID 2280. purified GLD-1 + fluorescein TGE RNA, fluorescence polarization;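 active = percent inhibition above a per-plate cutoff, the plate mean of test compounds plus 3 SD, cut at about 30% in these data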;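 also: 0% = DMSO wells with GLD-1 and probe and 100% = wells lacking GLD-1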
# * = called active by the depositor; x = not tested or not shown. An excerpt weighted towards active compounds, which were near 2.3% of everything screened.
SMILES,Mcl1 Noxa PPI,MCL1 BIM primary,BCLXL inh,Mcl1 Bid PPI,Mcl-1 Bim block,GLD-1 TGE inh
Cc1ccccc1OCC1Cn2c(nc3c2c(=O)n(C)c(=O)n3C)O1 (stereo unspecified),x,-2,3,x,x,-5
O=C(C1CCN(S(=O)(=O)c2c(Cl)cccc2Cl)CC1)N1CCCCCCC1,x,-15,-10,x,x,8
NC(=O)c1ccccc1NC(=O)c1ccoc1,x,-6,-7,x,x,-7
Cn1c(C2CCCCC2)nc2c1c(=O)[nH]c(=O)n2Cc1ccccc1,9,-1,7,-40,-2,5
Cc1ccc(-c2nnc(SCC(=O)N/N=C/c3ccc(C)s3)n2-c2ccc(C)cc2)cc1,23,-6,0,97*,-5,8
CC1=Nc2cccc3cccc(c23)N1,93*,25,22,-21,-3,0
COc1ccc(OC)c(CCNC(=O)Cn2sc3nc(C)cc(C)c3c2=O)c1,56*,16,2,-19,-10,1
CC(=O)Nc1ccc(C=NNc2ccc([N+](=O)[O-])cc2S(=O)(=O)Nc2ccccc2C(=O)O)cc1,x,x,x,x,x,1
COc1ccc(N/C=C2\C(=O)CCc3c2oc2cc(Cl)c(O)c(Cl)c32)cc1,74*,32,6,86*,x,1
Cc1cccc(Cn2c(N3CCN(C)CC3)nc3c2c(=O)[nH]c(=O)n3C)c1,x,1,0,x,x,7
Cc1ccc(-n2c(-c3ccccc3)c[n+]3c2CCC3)cc1,51*,3,4,-11,-1,0
COc1ccc(C(=O)C2C(c3ccc(-c4ccccc4[N+](=O)[O-])o3)NC(=O)NC2(O)C(F)(F)F)cc1 (stereo unspecified),57*,6,3,10,-4,10
CCCN1CCC(NC(=S)Nc2ccc([N+](=O)[O-])cc2)CC1,9,8,9,-25,-2,7
Cc1ccc(-c2cc(C(=O)NCCCn3ccnc3)c3cc(Br)ccc3n2)o1,76*,34,17,34,0,12
CCCCn1c(NC(=O)c2ccccc2)c(C#N)c2nc3ccccc3nc21,67*,x,x,85*,2,x
O=C1SC(SCc2ccccc2Cl)=N/C1=C\c1ccc(C(=O)O)cc1,80*,14,8,-34,-2,-2
S=c1[nH]nc(-c2ccncc2)n1/N=C/c1cn(-c2ccccc2)nc1-c1ccc(Cl)cc1,62*,-3,-10,-59,x,1
CC(=O)NC(C)C(=O)OCC(=O)c1ccc(-c2ccccc2)cc1 (stereo unspecified),2,-6,-11,-4,5,-2
C=C(C)C(=O)Nc1cccc(C2=NOC3(C2)C[C@@H](C(N)=O)N(C(=O)c2ccc(Cl)cc2)C3)c1 (stereo partly specified),75*,14,4,-98,x,1
Cc1ccc(S(=O)(=O)NC(=O)Nc2cccc(C)n2)cc1,-9,-8,-5,-6,x,4
Cc1ccc(-c2nc(N/N=C/c3cccc([N+](=O)[O-])c3)c3ccccc3n2)cc1,54*,8,5,60*,-2,4
CCCc1cc(=O)n2[nH]c(-c3ccc(Cl)cc3)cc2n1,x,1,0,x,x,4
CNNC(=O)C(=O)NNS(=O)(=O)c1ccccc1,-3,3,-3,86*,-1,3
Oc1ccccc1CNc1ccc(OC(F)(F)F)cc1,57*,-5,-2,-78,0,3
CC1COC(Cn2c3ccccc3c3ccccc32)O1 (stereo unspecified),18,2,5,61*,x,8
SMILES,Mcl1 Noxa PPI,MCL1 BIM primary,BCLXL inh,Mcl1 Bid PPI,Mcl-1 Bim block,GLD-1 TGE inh
CS(=O)(=O)c1ccccc1-c1nnc(NC(=O)Cc2ccccc2)o1,x,1,7,x,x,6
Cc1ccc(NC(=O)/C(=C\c2cccnc2)NC(=O)c2ccco2)cc1,9,29,89*,0,0,29
CC[C@H](C)/C=C(C)/C=C/C(=O)Cc1cc(O)c(C)c(O)c1C=O,18,22,18,-75,x,17
CSc1nc(-c2ccc(C)cc2)[nH]c1S(=O)(=O)c1ccccc1,26,-19,-16,3,2,1
NC(=O)c1ccsc1NC(=O)c1ccc2c(c1)CCCC2,10,-4,0,0,-1,-2
CCOC(=O)c1ccccc1NC(=O)c1ccc2nccnc2c1,51*,6,8,-45,-1,-1
O=C(COC(=O)C1CC1)Nc1ccc(Cl)cn1,x,15,9,x,x,3

# Source: PubChem BioAssay
